# Test results as given in PubChem BioAssay (NCATS).
# Results filed as inconclusive are left out. Where a call stands in place of a potency, no number is given. Calls of active or inactive are those of the source. Calls follow the shape of the dose curve; as a rule, active = well fitted curve in the direction sought with a large enough effect; inconclusive = small, poorly fitted or top-dose-only effect, or another doubt; inactive = no such curve, though single readings can be large; an effect the other way counts as inactive or inconclusive.
# How the values were obtained:
# [1] = qHTS of pediatric cancer cell lines to identify multiple opportunities for drug repurposing: Primary screen for NB1643 cells (AID 1347099); also: nearly all actives have a fitted effect of over 50% in size; also: potency is read from the fitted curve at half-maximal effect
# In short: (§1)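 Readout: CellTiter-Glo luminescence, 48 h treatment. Controls DMSO (neutral) and bortezomib 2.3 µM final (positive). Potency and efficacy taken from primary-screen concentration-response curves.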
# [2] = qHTS of pediatric cancer cell lines to identify multiple opportunities for drug repurposing: Primary screen for BT-12 cells (AID 1347101); also: nearly all actives have a fitted effect of over 25% in size; also: potency is read from the fitted curve at half-maximal effect
# In short: (§2)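 Cells (500-1,000/well) rested 5 h, then received compounds for 48 h; metabolically active cells were measured by CellTiter-Glo luminescence. Final concentrations spanned up to 46 µM (MIPE, 11-point) or 0.59 nM-46 µM (NPC, 8-point) in primary screens, 11-point in follow-ups.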
# [3] = qHTS of pediatric cancer cell lines to identify multiple opportunities for drug repurposing: Primary screen for Rh18 cells (AID 1347102); also: nearly all actives have a fitted effect of over 65% in size; also: potency is read from the fitted curve at half-maximal effect
# In short: (§3)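 Cells (500-1,000/well) in growth media were settled 5 h at 37 degrees C, then given compounds for 48 h. Viability was read as CellTiter-Glo luminescence. Primary runs used MIPE at 11 points (0.78 nM-46 µM) and NPC at 8 points (0.59 nM-46 µM); follow-ups used 11 points.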
# [4] = qHTS of pediatric cancer cell lines to identify multiple opportunities for drug repurposing: Primary screen for OHS-50 cells (AID 1347103); also: nearly all actives have a fitted effect of over 40% in size; also: potency is read from the fitted curve at half-maximal effect
# In short: as §2
# [5] = qHTS of pediatric cancer cell lines to identify multiple opportunities for drug repurposing: Primary screen for MG 63 (6-TG R) cells (AID 1347105); also: nearly all actives have a fitted effect of over 50% in size; also: potency is read from the fitted curve at half-maximal effect
# In short: as §1
# [6] = qHTS of pediatric cancer cell lines to identify multiple opportunities for drug repurposing: Primary screen for Rh41 cells (AID 1347108); also: nearly all actives have a fitted effect of over 70% in size; also: potency is read from the fitted curve at half-maximal effect
# In short: as §1
# [7] = qHTS of pediatric cancer cell lines to identify multiple opportunities for drug repurposing: Primary screen for control Hh wild type fibroblast cells (AID 1347106);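 also: series mostly up to about 46 µM; a drop in luminescence marks cytotoxicity and a rise apparent proliferation; nearly all actives have a fitted effect of over 55% in size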
# In short: as §3
# [8] = qHTS of pediatric cancer cell lines to identify multiple opportunities for drug repurposing: Primary screen for Rh30 cells (AID 1347107); also: nearly all actives have a fitted effect of over 75% in size; also: potency is read from the fitted curve at half-maximal effect
# In short: as §3
# [9] = qHTS of pediatric cancer cell lines to identify multiple opportunities for drug repurposing: Primary screen for LAN-5 cells (AID 1347100); also: potency is read from the fitted curve at half-maximal effect
# In short: as §3
# [10] = qHTS of pediatric cancer cell lines to identify multiple opportunities for drug repurposing: Primary screen for RD cells (AID 1347104); also: nearly all actives have a fitted effect of over 55% in size; also: potency is read from the fitted curve at half-maximal effect
# In short: as §1
SMILES,Potency [1],Potency [2],Potency [3],Potency [4],Potency [5],Potency [6],Potency [7],Potency [8],Potency [9],Potency [10]
Cc1cc(-c2ncc(CC(=O)Nc3ccc(-c4cnccn4)cn3)cc2C)ccn1,16.6 µM (active),6.85 µM (active),inactive,5.44 µM (active),inactive,inactive,–,–,–,–
CCN1CCN(c2ccc(Nc3cc(N(C)C(=O)Nc4c(Cl)c(OC)cc(OC)c4Cl)ncn3)cc2)CC1,inactive,inactive,–,–,inactive,–,inactive,–,–,–
C[C@H](c1ccc(F)cc1CCCC(=O)O)N(c1cc(F)ccc1F)S(=O)(=O)c1ccc(Cl)cc1,14.8 µM (active),inactive,inactive,–,–,–,inactive,14.8 µM (active),–,–
c1ccc(-c2oc3ncnc(NC[C@@H]4CCCO4)c3c2-c2ccccc2)cc1,2.64 µM (active),–,–,27.3 µM (active),–,18.7 µM (active),inactive,18.7 µM (active),18.7 µM (active),29.6 µM (active)
CN(C)CCOc1ccc(-c2nc(-c3ccc4c(c3)CCC4=NO)c(-c3ccncc3)[nH]2)cc1,20.9 µM (active),27.3 µM (active),23.5 µM (active),–,–,23.5 µM (active),–,18.7 µM (active),–,18.7 µM (active)
CON(C)C(=O)N1N=C(c2cc(F)ccc2F)S[C@]1(CCCN)c1ccccc1,inactive,15.3 µM (active),–,0.001 µM (active),–,–,inactive,inactive,–,–
CNC(=O)[C@H](CC1=CN=C2C=CCC=C12)NC(=O)[C@@H](CC(=O)NO)CC(C)C,0.0662 µM (active),0.344 µM (active),inactive,1.37 µM (active),9.35 µM (active),–,inactive,inactive,–,1.18 µM (active)
C[C@@H]1[C@H](O)[C@@H](C)C=CC=CC=CC=CC=CC=CC=C[C@H](O[C@@H]2O[C@H](C)[C@H](O)[C@H](N)[C@@H]2O)C[C@@H]2O[C@](O)(C[C@@H](O)C[C@@H](O)[C@H](O)CC[C@@H](O)C[C@@H](O)CC(=O)O[C@H]1C)C[C@H](O)[C@@H]2C(=O)O,0.166 µM (active),inactive,inactive,inactive,inactive,–,inactive,0.418 µM (active),–,0.743 µM (active)
CC(=O)O[C@]1(C(C)=O)CC[C@H]2[C@@H]3C=C(Cl)C4=CC(=O)[C@@H]5C[C@H]5[C@]4(C)[C@@H]3CC[C@@]21C,14.8 µM (active),3.43 µM (active),inactive,3.43 µM (active),–,–,–,–,–,18.7 µM (active)
Cc1ccc2c(=O)c3cccc(CC(=O)O)c3oc2c1C,14.8 µM (active),inactive,inactive,inactive,23.5 µM (active),23.5 µM (active),inactive,inactive,–,29.6 µM (active)
CC(C)C[C@H](NC(=O)c1cc2ccccc2s1)C(=O)N1CCN(C(=O)[C@H](CO)NS(=O)(=O)c2ccc(Cl)cc2Cl)CC1,23.5 µM (active),0.001 µM (active),–,21.7 µM (active),–,–,inactive,–,–,29.6 µM (active)
CC(=O)Nc1cccc(-n2c(=O)n(C3CC3)c(=O)c3c(Nc4ccc(I)cc4F)n(C)c(=O)c(C)c32)c1,18.7 µM (active),–,–,–,–,–,inactive,–,18.7 µM (active),0.0372 µM (active)
Cc1nn(Cc2ccccc2Cl)c(C)c1CN(C)CC(O)COc1ccc(Cl)cc1 (centres undefined),14.8 µM (active),–,–,24.3 µM (active),–,–,inactive,–,20.9 µM (active),33.2 µM (active)
CCC[C@H](N[C@@H](C)C(=O)N1[C@@H]2CCCC[C@H]2C[C@H]1C(=O)O)C(=O)OCC,inactive,–,–,–,inactive,inactive,inactive,inactive,inactive,–
Cc1c(-c2cccc3c(CCCOc4cccc5ccccc45)c(C(=O)O)n(Cc4cccnc4)c23)c(COc2ccc(N3CCN([S+](=O)([O-])N(C)C)CC3)cc2)nn1C,23.5 µM (active),–,–,–,23.5 µM (active),–,inactive,–,20.9 µM (active),33.2 µM (active)
Cc1cc(CS(=O)(=O)c2ccccc2)cc(OCc2ccc(CN3CCC[C@H]3CO)cc2)c1,14.8 µM (active),–,–,–,–,–,inactive,–,inactive,5.9 µM (active)
CCCCOCCOc1nc(-c2ccc(C(=O)O)c(F)c2)sc1C,inactive,–,–,0.485 µM (active),–,–,inactive,–,inactive,inactive
CC(C)C[C@@H](C(=O)N[C@H](C(=O)OC1CCCC1)c1ccccc1)[C@H](O)C(=O)NO,18.7 µM (active),–,–,21.7 µM (active),–,–,inactive,–,16.6 µM (active),–
C[C@H](CCC(=O)O)[C@H]1CC[C@H]2[C@H]3[C@@H](CC[C@]12C)[C@@]1(C)CC[C@@H](O)C[C@H]1C[C@@H]3O,inactive,inactive,inactive,inactive,–,–,inactive,inactive,–,–
CCOc1ccccc1N=Nc1c(C)[nH]n(-c2nc(-c3ccccc3)cs2)c1=O,1.18 µM (active),inactive,inactive,–,–,–,inactive,–,–,–
OC(c1cc(C(F)(F)F)nc2c(C(F)(F)F)cccc12)C1CCCCN1 (centres undefined),inactive,–,–,–,–,inactive,inactive,inactive,33.2 µM (active),–
CN1CCC(COc2cnc(-c3cccc(Cn4nc(-c5cccc(C#N)c5)ccc4=O)c3)nc2)CC1,inactive,inactive,inactive,–,0.743 µM (active),3.72 µM (active),–,inactive,–,4.69 µM (active)
O=C(NC[C@H](O)CO)c1ccncc1Nc1ccc(I)cc1F,inactive,–,10.5 µM (active),inactive,inactive,–,inactive,inactive,–,–
CCCCC(C)(C)[C@H](O)C=C[C@H]1[C@H](O)CC(=O)[C@H]1CC=CCCCC(=O)O,inactive,–,inactive,inactive,inactive,–,inactive,–,–,–

SMILES,Potency [1],Potency [2],Potency [3],Potency [4],Potency [5],Potency [6],Potency [7],Potency [8],Potency [9],Potency [10]
CCCCc1ccc(NS(=O)(=O)c2ccc(C)c(C(=O)N3CCN(c4cccc(C)c4C)CC3)c2)cc1,23.5 µM (active),–,–,–,–,–,inactive,–,–,33.2 µM (active)
CCOC(=O)[C@H](CCc1ccccc1)N[C@@H](C)C(=O)N1CCCC1C(=O)O (some centres undefined),–,inactive,inactive,inactive,inactive,inactive,inactive,inactive,inactive,inactive
c1ccc(CNc2nc(N3CCOc4ccccc43)nc3c2CCCC3)cc1,23.5 µM (active),–,inactive,–,inactive,–,inactive,inactive,–,inactive
CC1(C)C(N(O)C(=O)Nc2ccc(Cl)cc2)N(c2ccc(Cl)cc2)C(=O)N1CC(=O)NN=CC=Cc1ccc([N+](=O)[O-])o1 (centres undefined),20.9 µM (active),–,20.9 µM (active),–,–,–,–,–,–,29.6 µM (active)
C[C@@H](NC(=O)c1ncnc(N)c1Cl)c1ncc(C(=O)Nc2cc(C(F)(F)F)c(Cl)cn2)s1,14.8 µM (active),–,inactive,–,inactive,–,–,–,–,–
CCC[C@@H](NC(=O)[C@@H]1[C@H]2CCC[C@@H]2CN1C(=O)[C@@H](NC(=O)[C@@H](NC(=O)c1cnccn1)C1CCCCC1)C(C)(C)C)C(=O)C(=O)NC1CC1,inactive,–,–,–,inactive,–,inactive,inactive,–,–
N#CC1(c2cccc(C(=O)Nc3cc(Oc4ccc5nc(NC(=O)C6CC6)sc5n4)ccc3F)c2Cl)CC1,inactive,–,–,19.3 µM (active),–,–,inactive,–,–,–
COc1ccc2nc3cc(Cl)ccc3c(Nc3cc(CN4CCCC4)c(O)c(CN4CCCC4)c3)c2n1,inactive,–,inactive,–,inactive,inactive,inactive,inactive,–,–
O=C(Nc1ncc(SCCN2CCCC2)s1)[C@]1(c2ccc(S(=O)(=O)C3CC3)cc2)C[C@@H]1C1CCCCC1,–,27.3 µM (active),20.9 µM (active),24.3 µM (active),29.6 µM (active),–,inactive,20.9 µM (active),23.5 µM (active),14.8 µM (active)
Oc1ccc(C=Cc2cc(O)cc(O)c2)cc1,20.9 µM (active),–,inactive,–,–,–,inactive,inactive,–,–
O=C(CC12CC3CC(CC(C3)C1)C2)Nc1cccc2nc(NCCNCCO)ccc12,13.2 µM (active),–,inactive,27.3 µM (active),–,inactive,–,–,–,33.2 µM (active)
Cc1ccccc1C(=O)c1ccc(Nc2ccc(Br)cc2N)cc1Cl,20.9 µM (active),–,–,–,–,–,inactive,–,–,–
COc1cc([C@H]2Oc3cc([C@H]4Oc5cc(O)cc(O)c5C(=O)[C@H]4O)ccc3O[C@H]2CO)ccc1O,23.5 µM (active),–,inactive,inactive,–,–,inactive,–,–,–
NCC1CCC(C(=O)O)CC1 (centres undefined),–,inactive,inactive,inactive,inactive,inactive,inactive,inactive,inactive,inactive
Cc1ccc(NC(=O)Nc2cc(C(F)(F)F)ccc2F)cc1Nc1ccc2c(c1)NC(=O)C2=Cc1ccc[nH]1,11.8 µM (active),–,–,27.3 µM (active),18.7 µM (active),–,inactive,–,–,18.7 µM (active)
COc1cccc(OC)c1-c1cc(C(=O)NC2(C(=O)O)C3CC4CC(C3)CC2C4)nn1-c1ccnc2cc(Cl)ccc12 (centres undefined),–,inactive,inactive,inactive,inactive,inactive,inactive,inactive,inactive,inactive
O=C(Nc1cccc2c(=O)cc(-c3nn[nH]n3)oc12)c1ccc(OCCCCc2ccccc2)cc1,inactive,–,–,24.3 µM (active),inactive,inactive,inactive,inactive,–,37.2 µM (active)
O=[N+]([O-])c1ccc(Nc2ccccc2-c2ccccc2)c2nonc12,23.5 µM (active),–,inactive,–,–,–,inactive,–,–,–
CC(C)c1onc(-c2c(Cl)cccc2Cl)c1COc1ccc(C=Cc2cccc(C(=O)O)c2)c(Cl)c1,inactive,–,–,30.6 µM (active),–,–,inactive,–,–,–
CN1CC(=O)NC1=NC(=O)Nc1cccc(Cl)c1,4.69 µM (active),–,inactive,–,inactive,–,inactive,–,–,inactive
CC(C)(CO)[C@@H](O)C(=O)NCCC(=O)O,–,inactive,inactive,inactive,inactive,inactive,inactive,inactive,inactive,inactive
C[C@@H](O[C@H]1OCCN(Cc2n[nH]c(=O)[nH]2)[C@@H]1c1ccc(F)cc1)c1cc(C(F)(F)F)cc(C(F)(F)F)c1,23.5 µM (active),–,–,30.6 µM (active),23.5 µM (active),–,inactive,–,–,–
COc1cc2c(cc1Cc1cccc(Cl)c1F)c(=O)c(C(=O)O)cn2[C@H](CO)C(C)C,23.5 µM (active),–,–,27.3 µM (active),–,–,inactive,–,–,–
O=C(O)c1ccc(O)c2ncc(N3CCOCC3)cc12,23.5 µM (active),–,inactive,24.3 µM (active),–,–,–,–,–,–
